Experimental data taken from the supplement of paper PMC13392028.
The full ranking holds about 4,100 sequences; the median of “RBNS R-value (6-mer enrichment in protein-bound RNA vs input library)” is about 0.96, and the highest 2% start at about 2.4. What follows is part of a selection rich in the highest values, with near analogues and random picks from the rest.

Test system: PyIESI-1 RRM domain (Plasmodium yoelii PY17X_0911200 aa 795-956, GST fusion)
Experiment: RBNS R-value (6-mer enrichment in protein-bound RNA vs input library) (ratio); higher = stronger binding preference; the methods of the paper give 50 / 100 / 500 nM protein instead
Experimental: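 RNA Bind-n-Seq: recombinant GST-tagged IESI-1 RRM domain was incubated at room temperature with a random 40-nt in vitro transcribed RNA library at 250, 500 or 1000 nM protein. Bound RNA was pulled down on glutathione beads and sequenced. R-value is the enrichment of each 6-mer in the bound RNA relative to the input library. Each 6-mer sits inside the random 40-mer context, not as an isolated oligo. Values are replicate 1 only.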

Sequence	RBNS R-value (protein concentration: 250 nM)	RBNS R-value (protein concentration: 500 nM)	RBNS R-value (protein concentration: 1000 nM)
GAUUUG	4.2	3.81	3.78
AAUUUG	1.6	1.54	1.6
GGGCAC	1.06	1.04	1.06
CCGAUG	2.44	2.4	2.5
GAUAUG	2.3	2.32	2.43
UAUGAG	0.865	0.899	0.898
UUUUGC	1.25	1.28	1.3
UGAUCG	1.64	1.68	1.74
CAGAUA	0.96	0.988	1.02
CAUGCA	0.757	0.762	0.774
CAUUGA	2.25	2.16	2.24
CGCAAG	0.91	0.907	0.917
AGGAUC	0.785	0.788	0.757
UUGACA	1.57	1.54	1.56
UCCCAU	0.805	0.831	0.834
GCAAGC	0.92	0.933	0.931
GAAUGA	2.5	2.31	2.3
ACAUCG	0.752	0.777	0.749
AAAGCA	0.883	0.885	0.861
UAUGCC	0.797	0.84	0.861
ACAUUG	1.19	1.17	1.2
UGAUGA	9.09	7.87	7.73
AAUUGA	2.42	2.26	2.31
UGGAUC	0.876	0.876	0.852
GUACUA	0.638	0.638	0.595

Sequence	RBNS R-value (protein concentration: 250 nM)	RBNS R-value (protein concentration: 500 nM)	RBNS R-value (protein concentration: 1000 nM)
UCUGAA	1.01	1.03	0.99
AAUGUU	0.8	0.836	0.819
CUUGAU	4.89	4.7	4.93
GUGAUU	4.55	4.24	4.44
CGUUUG	1.1	1.09	1.08
GAUUGC	3.17	2.85	2.87
GGGCUU	1.01	1.02	1.01
GAUGUU	2.92	2.8	2.87
CUAAGC	0.741	0.738	0.733
GGAUAC	0.904	0.919	0.891
CACCUG	1.72	1.67	1.73
UACAGC	0.713	0.73	0.722
GGAUCC	0.932	0.922	0.909
GAUGGU	1.92	1.85	1.9
CCAAAA	1.14	1.1	1.11
CGCUUA	0.602	0.629	0.617
GAAUGU	0.999	1	0.972
UACUAC	0.519	0.53	0.491
AAAUGC	0.942	0.952	0.985
GAUUUC	3.38	3.2	3.32
CCGAUA	1.32	1.36	1.43
UCGGAA	0.911	0.907	0.87
UGUGAU	3.77	3.62	3.78
UCUUCC	0.978	1.01	1.03
AGUCAG	0.665	0.689	0.664

Sequence	RBNS R-value (protein concentration: 250 nM)	RBNS R-value (protein concentration: 500 nM)	RBNS R-value (protein concentration: 1000 nM)
GUGAUC	1.68	1.71	1.81
UCGAUC	1.05	1.07	1.11
CGUGAA	0.949	0.925	0.895
ACGAUC	0.998	1	1.05
AUUUAC	0.935	0.952	0.963
CCGAUU	2.3	2.23	2.34
CGGUGA	1.36	1.39	1.35
ACGAUG	2.5	2.46	2.59
UAUUAC	0.487	0.514	0.489
AGAUGC	1.47	1.52	1.65
ACGCUG	1.14	1.13	1.13
CCGGUG	1.11	1.14	1.12
AACUUC	0.893	0.92	0.901
AGGAUU	1.06	1.04	0.995
AAUUCA	0.88	0.882	0.917
AGAUAA	0.936	1	1.02
AAGGCU	0.979	0.991	0.95
GAUUUA	2.58	2.52	2.7
CAUUGC	1.1	1.11	1.11
GAUUGU	1.51	1.5	1.51
UCGAAU	0.871	0.871	0.846
CAUGAA	0.887	0.913	0.901
CAUUUA	0.421	0.449	0.427
CGAUGU	2.03	2.04	2.13
AUGAGA	1.6	1.58	1.57

Sequence	RBNS R-value (protein concentration: 250 nM)	RBNS R-value (protein concentration: 500 nM)	RBNS R-value (protein concentration: 1000 nM)
UGUGAC	1.17	1.18	1.16
AUUUGU	1.19	1.18	1.16
AAUUAG	0.641	0.657	0.639
GAGGAG	1.12	1.09	1.02
GGAUUU	1.08	1.1	1.06
AUCUGU	0.889	0.916	0.89
GCGAUG	2.65	2.56	2.65
UUUUGU	0.927	0.945	0.932
GCUGAU	3.92	3.7	3.79
UGAUUG	5.45	4.95	4.94
AGUGUA	0.664	0.68	0.657
AAAUGA	2.48	2.3	2.4
UUGAUA	4.42	4.38	4.81
GAUCGG	0.955	0.963	0.942
GAUUUU	3.71	3.43	3.56
UGAUUC	6.24	5.67	5.91
AACAUA	0.429	0.465	0.417
UUGAGU	1.03	1.07	1.03
CGUCGU	0.673	0.674	0.653
CAAUGA	2.27	2.18	2.28
GAGGAC	1.09	1.06	1.02
AAUUUU	1.02	1.02	1.06
